Where a name gives a salt, the structure may show the parent alone.
Test system: MARIMO
Experiment: cell viability relative to vehicle control; higher = less cytotoxic
Details: 10 µM; SRSF2 genotype: SRSF2 P95H/wt
Method in brief: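 Mutant clones made by CRISPR editing and their isogenic wild-type counterparts, from four leukaemia lines, were exposed to a single 10 µM dose of each library compound for 48 h. The supernatant was then removed and CellTiter-Glo luminescence was read. Viability was reported as percent of the on-plate vehicle control.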

Going from CC1(C)CCC[C@](C)([C@H]2CC[C@]3(C)[C@@H]2[C@H](O)C[C@@H]2[C@@]4(C)CC[C@H](O)C(C)(C)[C@@H]4[C@@H](O)C[C@]23C)O1 [Panaxatriol] to CC(C)=CCC[C@](C)(O[C@@H]1O[C@H](CO)[C@@H](O)[C@H](O)[C@H]1O)[C@H]1CC[C@]2(C)[C@@H]1[C@H](O)C[C@@H]1[C@@]3(C)CC[C@H](O)C(C)(C)[C@@H]3[C@@H](O[C@@H]3O[C@H](CO)[C@@H](O)[C@H](O)[C@H]3O[C@@H]3O[C@@H](C)[C@H](O)[C@@H](O)[C@H]3O)C[C@]12C [Ginsenoside Re], the cell viability falls from 103% to 99.2%.

Going from COc1cc2c(cc1OC)[C@@H]1Cc3ccc(OC)c(OC)c3CN1CC2 [Tetrahydropalmatine hydrochloride] to COc1ccccc1C(=O)Nc1cc2c(cc1N1CCCC1)n(C)c(=O)n2C, the cell viability falls from 91.4% to 84.1%.

First: CCCCCCCCOc1ccccc1C(=O)Nc1ccc(C(=O)OCC[N+](C)(CC)CC)cc1 [Otilonium Bromide]
Second: C=CC(=O)Nc1cccc(Nc2nc(Nc3ccc(OCCOC)cc3)ncc2F)c1
The cell viability of the first is higher: 84.9% for the first, 62.1% for the second.

Compared with CC(CCc1ccccc1)NCC(=O)c1ccc(O)c(C(N)=O)c1 (stereo not given) [Labetalone hydrochloride], CC(=O)OCCc1ccc(O)c(O)c1 [Hydroxytyrosol Acetate] is lower in cell viability: 96.7% for the first, 85.5% for the second.

Compared with COC1(c2sc3c(N4CCOCC4)nc(-c4cnc(N)nc4)nc3c2C)COC1, O=C1N=C(N2CCOCC2)CN1c1ccc(Cl)cc1 is higher in cell viability: 47.9% for the first, 99.3% for the second.

Going from CC(=O)N1CCN(c2ccc(OCC3COC(Cn4ccnc4)(c4ccc(Cl)cc4Cl)O3)cc2)CC1 (stereo not given) [Ketoconazole] to CCc1c(C(=O)NCCc2ccc(N3CCCCC3)cc2)[nH]c2ccc(Cl)cc12, the cell viability rises from 34.9% to 106%.

First: CC(C)=CCOc1ccc(/C=C/C(=O)c2ccc(OCC=C(C)C)cc2OCC(=O)O)cc1 [Sofalcone]
Second: COc1ccc2cc([C@H](C)C(=O)O)ccc2c1 [Naproxen Sodium]
The cell viability of the first is higher: 105% for the first, 101% for the second.

First: CC(=O)c1cc2c(o1)C(=O)c1ccccc1C2=O [Napabucasin]
Second: Cc1coc2c1C(=O)C(=O)c1c-2ccc2c(C)cccc12 [Tanshinone I]
The cell viability of the first is lower: 3.59% for the first, 70.6% for the second.

Compared with C/C=C(\C)C(=O)OC1c2c(ccc3ccc(=O)oc23)OC(C)(C)C1OC(=O)/C(C)=C/C (stereo not given) [Praeruptorin B], C/C=C(/C)C(=O)OC(C)(C)[C@@H]1Cc2c(ccc3ccc(=O)oc23)O1 [Columbianadin] is higher in cell viability: 84.4% for the first, 87.8% for the second.

Compared with CN(C)CCCNC(=O)c1ccc(-c2cc(O)c3ncccc3c2)cc1, COc1cc2c(=O)c(-c3ccc(O)cc3)coc2cc1O [Glycitein] is higher in cell viability: 52.3% for the first, 95.4% for the second.

Going from O=c1ncccn1[C@@H]1O[C@H](CO)[C@@H](O)[C@H]1O [Zebularine] to C[C@H]1O[C@@H](n2cc(F)c(=O)[nH]c2=O)[C@H](O)[C@@H]1O [Doxifluridine], the cell viability rises from 87.7% to 100%.

Compared with COc1cccc(-c2cc(=O)c3ccccc3o2)c1N, Cc1cc(C)nc(NS(=O)(=O)c2ccc(NC(=S)NC(=O)COc3ccc(Br)cc3Cl)cc2)n1 is higher in cell viability: 69.9% for the first, 82.3% for the second.

Going from CC/C=C(\C(=O)N[C@@H]1C(=O)N2C(C(=O)OCOC(=O)C(C)(C)C)=C(COC(N)=O)CS[C@H]12)c1csc(N)n1 [Cefcapene Pivoxil Hydrochloride] to CO/N=C(\C(=O)N[C@@H]1C(=O)N2C(C(=O)OCOC(=O)C(C)(C)C)=C(/C=C\c3scnc3C)CS[C@H]12)c1csc(N)n1 [Cefditoren pivoxil], the cell viability rises from 93.2% to 104%.

Going from S=c1nc[nH]c2nc[nH]c12 [6-Mercaptopurine (6-MP) Monohydrate] to Clc1cccc(Cl)c1NC1=NCCN1 [Clonidine hydrochloride (Catapres)], the cell viability rises from 104% to 110%.

Compared with C[C@H]1[C@H](C)CC[C@]2(C(=O)O[C@@H]3O[C@H](CO[C@@H]4O[C@H](CO)[C@@H](O[C@@H]5O[C@H](C)[C@H](O)[C@@H](O)[C@H]5O)[C@H](O)[C@H]4O)[C@@H](O)[C@H](O)[C@H]3O)CC[C@]3(C)C(=CC[C@@H]4[C@@]5(C)C[C@@H](O)[C@H](O)[C@@](C)(CO)[C@@H]5CC[C@]43C)[C@H]12 [Asiaticoside], COc1c(N2C[C@@H]3CCCN[C@@H]3C2)c(F)cc2c(=O)c(C(=O)O)cn(C3CC3)c12 [Moxifloxacin] is lower in cell viability: 103% for the first, 93.9% for the second.

Compared with Cc1ncc(COP(=O)(O)O)c(C=O)c1O [Pyridoxal phosphate], CC(C)=CCCC(C)=CCCC(C)=CCCC(C)=CCC1=C(C)C(=O)c2ccccc2C1=O [Vitamin K2] is lower in cell viability: 100% for the first, 82.8% for the second.

Going from COC(=O)N[C@H](C(=O)N1CCC[C@H]1c1ncc(-c2ccc(-c3ccc(-c4cnc([C@@H]5CCCN5C(=O)[C@@H](NC(=O)OC)C(C)C)[nH]4)cc3)cc2)[nH]1)C(C)C [Daclatasvir Digydrochloride] to C=CC(=O)N1CCC(Oc2cc3c(Nc4ccc(Cl)c(Cl)c4F)ncnc3cc2OC)CC1 [Poziotinib (HM781-36B)], the cell viability rises from 62.1% to 71.9%.

Going from OCC(O)C(O)C(O)C(O)CO (stereo not given) [Allitol] to CCCCCCCC(=O)N[C@H](CN1CCCC1)[C@H](O)c1ccc2c(c1)OCCO2 [Eliglustat (Tartrate)], the cell viability falls from 107% to 91.1%.

Going from CCCCC[C@](C)(O)/C=C/[C@@H]1[C@@H](C/C=C\CCCC(=O)O)[C@@H](O)C[C@H]1O [Carboprost] to NC(=O)N/N=C/c1ccc([N+](=O)[O-])o1 [Nitrofurazone (Nitrofural)], the cell viability rises from 97.5% to 104%.

Going from Cc1nc2cc(F)c(F)cc2n1-c1cncc(Nc2ccc(C(F)(F)F)cc2)n1 to Cc1ccc(-c2nn(C(C)(C)C)c3ncnc(N)c23)cc1, the cell viability rises from 8.44% to 99.2%.
